# Measured values as given in PubChem BioAssay AID1159580 (chemical genetic matrix, 2015).
# Several values for one entry are separate records, joined by “and”; a condition that tells them apart may be missing. Equal entries are not always repeated. The whole screen tested about 5,500 compounds, of which about 2,000 (36%) were called active. Inconclusive results (about 18%) are left out. This is one part of the list. A number with no mark means an inactive call. Rule as the data show it: active = normalized growth mostly below about 0.91 (no sharp cut-off); inconclusive = no clear call, values can overlap the other calls; inactive = mostly above about 0.92.
# Assay: chemical genetic growth profiling, strain panel (AID 1159580);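 also: tested at 20 µM; growth read once vehicle control cultures reached saturation at 30 °C; 1 = growth at the plate median or of vehicle wells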
# Conditions: growth OD
# [1] = S. cerevisiae deletion strains, locus YMR307W, strain GAS1, stronger effect = lower value
smiles,measurement,setting,value
CC(C)(O)C1C2OC(=O)C1C1(O)CC3OC34C(=O)OC2C14C (stereo not given) (tested in a mixture with another compound),normalized growth,"S. cerevisiae deletion strains, locus YAL040C, strain CLN3, stronger effect = lower value",0.454 (active)
same,normalized growth,"S. cerevisiae deletion strains, locus YCL061C, strain MRC1 (second series), stronger effect = lower value",1.01
same,normalized growth,"S. cerevisiae deletion strains, locus YDR363W, strain ESC2, stronger effect = lower value",0.969
same,normalized growth,[1],0.983
same,normalized growth,"S. cerevisiae deletion strains, locus YNL175C, strain NOP13, stronger effect = lower value",0.537 (active)
same,normalized growth,"S. cerevisiae deletion strains, locus YNL197C, strain WHI3, stronger effect = lower value",1
same,normalized growth,"S. cerevisiae deletion strains, locus YNL224C, strain SQS1, stronger effect = lower value",1
same,normalized growth,"S. cerevisiae deletion strains, locus YOR083W, strain WHI5 (second series), stronger effect = lower value",0.502 (active)
C=C(C)[C@@H]1[C@H]2OC(=O)[C@@H]1[C@]1(O)C[C@H]3O[C@]34C(=O)O[C@H]2[C@]14C,normalized growth,"S. cerevisiae deletion strains, locus YAL013W, strain DEP1, stronger effect = lower value",0.985
same,normalized growth,"S. cerevisiae deletion strains, locus YBR021W, strain FUR4, stronger effect = lower value",1.01
same,normalized growth,"S. cerevisiae deletion strains, locus YBR229C, strain ROT2, stronger effect = lower value",0.947
same,normalized growth,"S. cerevisiae deletion strains, locus YCL029C, strain bik1, stronger effect = lower value",0.997
same,normalized growth,"S. cerevisiae deletion strains, locus YDL035C, strain GPR1, stronger effect = lower value",0.987
same,normalized growth,"S. cerevisiae deletion strains, locus YDL074C, strain BRE1, stronger effect = lower value",1.02
same,normalized growth,"S. cerevisiae deletion strains, locus YDL101C, strain DUN1, stronger effect = lower value",0.98
same,normalized growth,"S. cerevisiae deletion strains, locus YDL134C, strain PPH21, stronger effect = lower value",0.988
same,normalized growth,"S. cerevisiae deletion strains, locus YDL185W, strain tfp1, stronger effect = lower value",1
same,normalized growth,"S. cerevisiae deletion strains, locus YDL192W, strain arf1, stronger effect = lower value",0.99
same,normalized growth,"S. cerevisiae deletion strains, locus YDR101C, strain arx1, stronger effect = lower value",1
same,normalized growth,"S. cerevisiae deletion strains, locus YDR150W, strain NUM1, stronger effect = lower value",0.971
same,normalized growth,"S. cerevisiae deletion strains, locus YDR162C, strain NBP2, stronger effect = lower value",0.987
same,normalized growth,"S. cerevisiae deletion strains, locus YDR318W, strain mcm21, stronger effect = lower value",1.01
same,normalized growth,"S. cerevisiae deletion strains, locus YDR388W, stronger effect = lower value",1.01
same,normalized growth,"S. cerevisiae deletion strains, locus YDR502C, strain sam2, stronger effect = lower value",0.994
same,normalized growth,"S. cerevisiae deletion strains, locus YEL061C, strain CIN8, stronger effect = lower value",0.987
same,normalized growth,"S. cerevisiae deletion strains, locus YER110C, stronger effect = lower value",0.973
same,normalized growth,"S. cerevisiae deletion strains, locus YER155C, strain BEM2, stronger effect = lower value",0.999
same,normalized growth,"S. cerevisiae deletion strains, locus YER167W, strain BCK2, stronger effect = lower value",1
same,normalized growth,"S. cerevisiae deletion strains, locus YGL078C, strain dbp3, stronger effect = lower value",0.994
same,normalized growth,"S. cerevisiae deletion strains, locus YGL086W, strain mad1, stronger effect = lower value",0.99
same,normalized growth,"S. cerevisiae deletion strains, locus YGL248W, strain PDE1, stronger effect = lower value",0.98
same,normalized growth,"S. cerevisiae deletion strains, locus YGR078C, strain PAC10, stronger effect = lower value",1.01
same,normalized growth,"S. cerevisiae deletion strains, locus YGR135W, strain pre9, stronger effect = lower value",1
same,normalized growth,"S. cerevisiae deletion strains, locus YGR229C, strain SMI1, stronger effect = lower value",1.01
same,normalized growth,"S. cerevisiae deletion strains, locus YGR252W, strain gcn5, stronger effect = lower value",0.95
same,normalized growth,"S. cerevisiae deletion strains, locus YHR030C, strain SLT2, stronger effect = lower value",0.996 and 1.03
same,normalized growth,"S. cerevisiae deletion strains, locus YHR079C, strain IRE1 (second series), stronger effect = lower value",1
same,normalized growth,"S. cerevisiae deletion strains, locus YHR079C, strain IRE1, stronger effect = lower value",0.993
same,normalized growth,"S. cerevisiae deletion strains, locus YHR094C, strain hxt1, stronger effect = lower value",0.996
same,normalized growth,"S. cerevisiae deletion strains, locus YHR129C, strain ARP1, stronger effect = lower value",1
same,normalized growth,"S. cerevisiae deletion strains, locus YHR200W, strain rpn10, stronger effect = lower value",1
same,normalized growth,"S. cerevisiae deletion strains, locus YIL066C, strain RNR3, stronger effect = lower value",0.97
same,normalized growth,"S. cerevisiae deletion strains, locus YIL073C, strain SPO22, stronger effect = lower value",0.982
same,normalized growth,"S. cerevisiae deletion strains, locus YIL125W, strain kgd1, stronger effect = lower value",0.99
same,normalized growth,"S. cerevisiae deletion strains, locus YIR030C, strain dcg1, stronger effect = lower value",0.99
same,normalized growth,"S. cerevisiae deletion strains, locus YJL095W, strain BCK1, stronger effect = lower value",1.02 and 0.989
same,normalized growth,"S. cerevisiae deletion strains, locus YJL134W, strain LCB3, stronger effect = lower value",0.984
same,normalized growth,"S. cerevisiae deletion strains, locus YJL168C, strain set2, stronger effect = lower value",1
same,normalized growth,"S. cerevisiae deletion strains, locus YJL187C, strain SWE1 (second series), stronger effect = lower value",0.986
same,normalized growth,"S. cerevisiae deletion strains, locus YJR043C, strain POL32, stronger effect = lower value",1.02
same,normalized growth,"S. cerevisiae deletion strains, locus YJR066W, strain TOR1, stronger effect = lower value",0.962
same,normalized growth,"S. cerevisiae deletion strains, locus YJR075W, strain HOC1, stronger effect = lower value",1
same,normalized growth,"S. cerevisiae deletion strains, locus YKL009W, strain mrt4, stronger effect = lower value",0.96
same,normalized growth,"S. cerevisiae deletion strains, locus YKL068W, stronger effect = lower value",0.997
same,normalized growth,"S. cerevisiae deletion strains, locus YKL085W, strain MDH1 (second series), stronger effect = lower value",0.996
same,normalized growth,"S. cerevisiae deletion strains, locus YKL085W, strain MDH1, stronger effect = lower value",0.996
same,normalized growth,"S. cerevisiae deletion strains, locus YKL190W, strain CNB1, stronger effect = lower value",1
same,normalized growth,"S. cerevisiae deletion strains, locus YKR001C, strain vps1, stronger effect = lower value",1.01
same,normalized growth,"S. cerevisiae deletion strains, locus YLR039C, strain RIC1, stronger effect = lower value",0.972
same,normalized growth,"S. cerevisiae deletion strains, locus YLR058C, strain SHM2, stronger effect = lower value",0.964
same,normalized growth,"S. cerevisiae deletion strains, locus YLR102C, strain apc9, stronger effect = lower value",1
same,normalized growth,"S. cerevisiae deletion strains, locus YLR113W, strain HOG1, stronger effect = lower value",0.982
same,normalized growth,"S. cerevisiae deletion strains, locus YLR262C, strain YPT6, stronger effect = lower value",0.93
same,normalized growth,"S. cerevisiae deletion strains, locus YLR268W, strain sec22, stronger effect = lower value",1.07
same,normalized growth,"S. cerevisiae deletion strains, locus YLR330W, strain CHS5, stronger effect = lower value",0.983
same,normalized growth,"S. cerevisiae deletion strains, locus YLR342W, strain FKS1 (second series), stronger effect = lower value",1.01
same,normalized growth,"S. cerevisiae deletion strains, locus YLR371W, strain rom2, stronger effect = lower value",0.988
same,normalized growth,"S. cerevisiae deletion strains, locus YLR418C, strain cdc73, stronger effect = lower value",0.998
same,normalized growth,"S. cerevisiae deletion strains, locus YML016C, strain PPZ1, stronger effect = lower value",0.982
same,normalized growth,"S. cerevisiae deletion strains, locus YML032C, strain rad52, stronger effect = lower value",1.02
same,normalized growth,"S. cerevisiae deletion strains, locus YML124C, strain tub3, stronger effect = lower value",0.992
same,normalized growth,"S. cerevisiae deletion strains, locus YMR078C, strain ctf18, stronger effect = lower value",1
same,normalized growth,"S. cerevisiae deletion strains, locus YMR223W, strain ubp8, stronger effect = lower value",0.983
same,normalized growth,"S. cerevisiae deletion strains, locus YMR263W, strain SAP30, stronger effect = lower value",1.01
same,normalized growth,[1],0.987
same,normalized growth,"S. cerevisiae deletion strains, locus YNL067W, strain RPL9B, stronger effect = lower value",1.02
same,normalized growth,"S. cerevisiae deletion strains, locus YNL128W, strain TEP1, stronger effect = lower value",0.976
same,normalized growth,"S. cerevisiae deletion strains, locus YNL153C, strain GIM3, stronger effect = lower value",0.998
same,normalized growth,"S. cerevisiae deletion strains, locus YNL183C, strain NPR1, stronger effect = lower value",0.954
same,normalized growth,"S. cerevisiae deletion strains, locus YNL233W, strain BNI4, stronger effect = lower value",1
same,normalized growth,"S. cerevisiae deletion strains, locus YNL250W, strain rad50, stronger effect = lower value",0.975
same,normalized growth,"S. cerevisiae deletion strains, locus YNL271C, strain bni1, stronger effect = lower value",1.01
same,normalized growth,"S. cerevisiae deletion strains, locus YNL298W, strain CLA4, stronger effect = lower value",0.999
same,normalized growth,"S. cerevisiae deletion strains, locus YNL307C, strain MCK1, stronger effect = lower value",0.987
same,normalized growth,"S. cerevisiae deletion strains, locus YNL322C, strain KRE1, stronger effect = lower value",0.994
same,normalized growth,"S. cerevisiae deletion strains, locus YNR052C, strain pop2, stronger effect = lower value",1
same,normalized growth,"S. cerevisiae deletion strains, locus YOL006C, strain TOP1, stronger effect = lower value",1.03
same,normalized growth,"S. cerevisiae deletion strains, locus YOL012C, strain htz1",0.801
same,normalized growth,"S. cerevisiae deletion strains, locus YOL147C, strain pex11, stronger effect = lower value",0.991
same,normalized growth,"S. cerevisiae deletion strains, locus YOR061W, strain CKA2, stronger effect = lower value",0.976
same,normalized growth,"S. cerevisiae deletion strains, locus YOR069W, strain VPS5, stronger effect = lower value",0.98
same,normalized growth,"S. cerevisiae deletion strains, locus YOR136W, strain idh2, stronger effect = lower value",0.986
same,normalized growth,"S. cerevisiae deletion strains, locus YOR144C, strain elg1, stronger effect = lower value",0.997
same,normalized growth,"S. cerevisiae deletion strains, locus YOR184W, strain ser1, stronger effect = lower value",0.985
same,normalized growth,"S. cerevisiae deletion strains, locus YOR231W, strain MKK1, stronger effect = lower value",1.02
same,normalized growth,"S. cerevisiae deletion strains, locus YOR316C, strain cot1, stronger effect = lower value",0.995
same,normalized growth,"S. cerevisiae deletion strains, locus YPL055C, strain LGE1, stronger effect = lower value",0.978
same,normalized growth,"S. cerevisiae deletion strains, locus YPL241C, strain CIN2, stronger effect = lower value",0.994
same,normalized growth,"S. cerevisiae deletion strains, locus YPL256C, strain CLN2, stronger effect = lower value",1.05
same,normalized growth,"S. cerevisiae deletion strains, locus YPR119W, strain clb2, stronger effect = lower value",0.991
same,normalized growth,"S. cerevisiae deletion strains, locus YPR141C, strain kar3, stronger effect = lower value",0.981
same,normalized growth,"S. cerevisiae deletion strains, locus YPR163C, strain tif3, stronger effect = lower value",1
same,normalized growth,"S. cerevisiae deletion strains, locus YPR167C, strain met16, stronger effect = lower value",1
same,normalized growth,"S. cerevisiae deletion strains, strain wtn01, stronger effect = lower value",1.02
same,normalized growth,"S. cerevisiae strains, strain wild type, stronger effect = lower value",0.981
